Data as given in article PMC5540273 (PLoS ONE, 2017).

Key:
Conditions in all cases: concentration: 1 μM,replicates: in singlicate; n = 1
[1] = system: T1, IKK-alpha
T1 construct: gene CHUK

[2] = system: T2, IKK-beta
T2 construct: gene IKBKB

[3] = system: T3, IKK-epsilon
T3 construct: gene IKBKE

[4] = system: INSRR
[5] = system: INSR
[6] = system: IRAK1
[7] = system: IRAK3
[8] = system: IRAK4
[9] = system: ITK
[10] = system: JAK1(JH1domain-catalytic)
[11] = system: JAK1(JH2domain-pseudokinase)
[12] = system: JAK2(JH1domain-catalytic)
[13] = system: JAK3(JH1domain-catalytic)
[14] = system: T4, JNK1
T4 construct: gene MAPK8

[15] = system: T5, JNK2
T5 construct: gene MAPK9

[16] = system: T6, JNK3
T6 construct: gene MAPK10

[17] = system: KIT-autoinhibited
[18] = system: KIT
[19] = system: LATS1
[20] = system: LATS2
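Also: KINOMEscan kinase panel screen.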

Compound | %Inh [1] | %Inh [2] | %Inh [3] | %Inh [4] | %Inh [5] | %Inh [6] | %Inh [7] | %Inh [8] | %Inh [9] | %Inh [10] | %Inh [11] | %Inh [12] | %Inh [13] | %Inh [14] | %Inh [15] | %Inh [16] | %Inh [17] | %Inh [18] | %Inh [19] | %Inh [20]
O=C(Nc1ccccc1)c1cccc(Oc2ccc3nccn3n2)c1 | 0% | 0% | 91.5% | 86% | 0% | 25% | 3% | 21% | 0% | 0% | 10% | 10% | 6% | 8% | 1% | 6% | 8% | 98.4% | 0% | 91.6%
O=c1[nH]cc(-c2ccc(O)cc2)c2sc(-c3ccncc3)cc12 [GSK1033723] | 0% | 0% | 9% | 0% | 100% | 59% | 1% | 5% | 0% | 35% | 0% | 33% | 51% | 0% | 0% | 0% | 0% | 27% | 0% | 24%
Cc1ccc(CC(=O)N2CCc3cc(-c4cn(C)c5ncnc(N)c45)ccc32)cc1 [GSK2634758] | 1% | 0% | 36% | 12% | 4% | 13% | 0% | 0% | 13% | 6% | 0% | 0% | 0% | 13% | 12% | 0% | 0% | 98.6% | 0% | 9%
C[C@@H](Oc1cc(-n2cnc3ccc(-c4ccncc4)cc32)sc1C(N)=O)c1ccccc1Cl [GSK483724] | 7% | 13% | 24% | 0% | 0% | 49% | 81% | 17% | 22% | 0% | 0% | 19% | 0% | 45% | 27% | 18% | 6% | 36% | 3% | 54%
COc1ccc(Nc2nccc(N3CCC(NC(=O)c4cccc(C#N)c4)C3)n2)cc1 (stereo not shown) [GSK1379730] | 0% | 6% | 0% | 0% | 0% | 10% | 0% | 3% | 14% | 6% | 0% | 12% | 0% | 15% | 16% | 10% | 0% | 0% | 0% | 0%
CS(=O)c1ccc(-c2coc3ccc(-c4n[nH]c(=O)o4)cc23)cc1 (stereo not shown) | 8% | 0% | 0% | 1% | 17% | 55% | 0% | 28% | 0% | 1% | 3% | 23% | 23% | 23% | 20% | 16% | 0% | 0% | 11% | 21%
CCN1CCN(CCCC(=O)Nc2n[nH]c3nc(-c4ccc(O)cc4)c(Br)cc23)CC1 [SB-731579] | 0% | 0% | 0% | 0% | 0% | 0% | 0% | 0% | 98.8% | 23% | 0% | 80% | 87% | 55% | 38% | 34% | 15% | 31% | 0% | 0%
CCOC(=O)N1CCC(n2cnc(-c3ccc(F)cc3)c2-c2ccnc(N)n2)CC1 [SB-219952] | 0% | 0% | 0% | 0% | 0% | 10% | 19% | 11% | 0% | 0% | 42% | 32% | 0% | 77% | 96.8% | 98.4% | 8% | 40% | 0% | 0%
O=C(NOCC1CC1)c1cc(Br)c(F)c(F)c1Nc1ccc(I)cc1Cl | 0% | 0% | 0% | 0% | 0% | 0% | 0% | 0% | 2% | 7% | 39% | 0% | 0% | 12% | 0% | 0% | 0% | 13% | 14% | 0%
COc1cccc(CNC(=O)NC2CCN(c3ccnc(Nc4cc(OC)c(OC)c(OC)c4)n3)C2)c1 (stereo not shown) [GSK1379765] | 21% | 24% | 36% | 96.4% | 0% | 73% | 86% | 27% | 20% | 13% | 11% | 89% | 0% | 29% | 9% | 25% | 0% | 60% | 0% | 5%
c1ccc(Oc2ccc(Nc3ccnc4ccc(-c5ccccn5)cc34)cc2)cc1 [GW407034] | 9% | 14% | 11% | 0% | 5% | 22% | 13% | 25% | 13% | 22% | 0% | 22% | 0% | 20% | 16% | 18% | 0% | 45% | 1% | 0%
COC(=O)c1cccc(NC(=O)NC2CCN(c3ccnc(Nc4cc(OC)c(OC)c(OC)c4)n3)C2)c1 (stereo not shown) [GSK1379767] | 0% | 0% | 40% | 0% | 11% | 62% | 79% | 11% | 11% | 9% | 13% | 82% | 0% | 16% | 20% | 28% | 0% | 77% | 0% | 17%
Cn1ccc2ncnc(Oc3ccc(NC(=O)Nc4cc(C(C)(C)C)on4)c(Cl)c3)c21 | 17% | 9% | 0% | 19% | 20% | 61% | 17% | 33% | 16% | 6% | 0% | 8% | 6% | 12% | 48% | 7% | 30% | 100% | 20% | 25%
COc1cccc(OC)c1C(=O)Nc1cccc(-c2nn3ccccc3c2-c2ccnc(Nc3cccc(F)c3)n2)c1 [GSK361065] | 0% | 0% | 4% | 0% | 0% | 0% | 0% | 0% | 93.8% | 0% | 4% | 3% | 0% | 44% | 0% | 0% | 11% | 90.9% | 6% | 10%
Nc1nccc(-c2ccc3c(N)n[nH]c3c2)n1 [GSK1034945] | 76% | 53% | 18% | 0% | 0% | 45% | 33% | 23% | 14% | 0% | 29% | 17% | 14% | 20% | 10% | 0% | 0% | 6% | 0% | 0%
CN(c1cccc(CNc2nc(Nc3ccc4c(c3)CC(=O)N4)ncc2C(F)(F)F)c1)S(C)(=O)=O | 24% | 14% | 19% | 21% | 48% | 48% | 22% | 0% | 26% | 43% | 79% | 98.1% | 100% | 40% | 31% | 35% | 31% | 57% | 29% | 24%
Cc1nnc(-c2ccc3occ(-c4ccc(S(C)=O)cc4)c3n2)o1 (stereo not shown) | 0% | 0% | 0% | 0% | 0% | 0% | 0% | 0% | 8% | 8% | 0% | 0% | 0% | 0% | 0% | 0% | 0% | 0% | 0% | 0%
CS(=O)(=O)c1cccc(CNc2nc(Nc3ccc4c(c3)[C@@H]3C[C@@H]4CNC3=O)ncc2C(F)(F)F)c1 | 5% | 0% | 87% | 74% | 94.5% | 39% | 0% | 0% | 49% | 93% | 91.1% | 98.4% | 100% | 38% | 30% | 46% | 39% | 42% | 24% | 45%
COc1cccc(C2=C(Nc3cccc(Cl)c3)C(=O)NC2=O)c1 [SB-341556] | 39% | 47% | 0% | 0% | 13% | 46% | 0% | 52% | 13% | 7% | 0% | 45% | 92.9% | 25% | 44% | 32% | 0% | 14% | 0% | 0%
O=C(Nc1ccc(Oc2ccc3nc(NC(=O)C4CC4)cn3n2)c(F)c1)c1cccn(-c2ccccc2)c1=O | 0% | 0% | 0% | 0% | 0% | 0% | 0% | 0% | 1% | 8% | 0% | 0% | 0% | 0% | 0% | 0% | 0% | 100% | 0% | 0%
